The values that follow come from ChEMBL document CHEMBL2218924, “A broad activity screen in support of a chemogenomic map for kinase signalling research and drug discovery” (Biochem J, 2013).

Test [1] deals with T1, Ephrin type-B receptor 1 (Homo sapiens) (UniProt P54762).
T1 sequence (whole entry): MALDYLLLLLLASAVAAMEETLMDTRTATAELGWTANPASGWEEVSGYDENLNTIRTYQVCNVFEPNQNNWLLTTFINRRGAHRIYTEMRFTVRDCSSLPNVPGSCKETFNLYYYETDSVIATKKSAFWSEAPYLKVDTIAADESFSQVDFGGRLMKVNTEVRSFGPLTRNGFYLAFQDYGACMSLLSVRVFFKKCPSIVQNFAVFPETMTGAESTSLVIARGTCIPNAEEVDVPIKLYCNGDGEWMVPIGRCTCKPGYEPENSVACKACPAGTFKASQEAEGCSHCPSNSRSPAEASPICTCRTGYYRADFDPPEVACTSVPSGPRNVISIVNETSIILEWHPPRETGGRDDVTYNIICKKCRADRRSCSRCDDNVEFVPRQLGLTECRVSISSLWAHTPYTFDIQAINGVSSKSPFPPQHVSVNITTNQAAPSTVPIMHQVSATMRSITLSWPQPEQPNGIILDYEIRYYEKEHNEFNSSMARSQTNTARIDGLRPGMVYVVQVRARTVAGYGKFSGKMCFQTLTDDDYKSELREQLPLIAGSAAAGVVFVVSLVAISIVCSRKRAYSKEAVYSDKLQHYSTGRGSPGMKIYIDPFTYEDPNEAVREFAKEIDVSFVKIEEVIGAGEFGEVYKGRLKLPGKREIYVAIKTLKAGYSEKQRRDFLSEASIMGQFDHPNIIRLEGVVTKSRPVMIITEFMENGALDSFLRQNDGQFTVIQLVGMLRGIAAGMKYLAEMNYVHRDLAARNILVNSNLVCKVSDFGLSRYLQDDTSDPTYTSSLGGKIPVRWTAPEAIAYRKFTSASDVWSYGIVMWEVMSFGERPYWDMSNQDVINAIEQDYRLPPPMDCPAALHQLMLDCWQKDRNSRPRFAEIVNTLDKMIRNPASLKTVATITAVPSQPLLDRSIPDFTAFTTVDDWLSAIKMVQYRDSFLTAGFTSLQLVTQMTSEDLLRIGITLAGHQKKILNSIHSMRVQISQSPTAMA
Particulars: at 10 µM; call rule not given here.

Test [2] concerns the target T2, Ephrin type-B receptor 2 (Homo sapiens) (UniProt P29323).
T2 sequence (whole entry): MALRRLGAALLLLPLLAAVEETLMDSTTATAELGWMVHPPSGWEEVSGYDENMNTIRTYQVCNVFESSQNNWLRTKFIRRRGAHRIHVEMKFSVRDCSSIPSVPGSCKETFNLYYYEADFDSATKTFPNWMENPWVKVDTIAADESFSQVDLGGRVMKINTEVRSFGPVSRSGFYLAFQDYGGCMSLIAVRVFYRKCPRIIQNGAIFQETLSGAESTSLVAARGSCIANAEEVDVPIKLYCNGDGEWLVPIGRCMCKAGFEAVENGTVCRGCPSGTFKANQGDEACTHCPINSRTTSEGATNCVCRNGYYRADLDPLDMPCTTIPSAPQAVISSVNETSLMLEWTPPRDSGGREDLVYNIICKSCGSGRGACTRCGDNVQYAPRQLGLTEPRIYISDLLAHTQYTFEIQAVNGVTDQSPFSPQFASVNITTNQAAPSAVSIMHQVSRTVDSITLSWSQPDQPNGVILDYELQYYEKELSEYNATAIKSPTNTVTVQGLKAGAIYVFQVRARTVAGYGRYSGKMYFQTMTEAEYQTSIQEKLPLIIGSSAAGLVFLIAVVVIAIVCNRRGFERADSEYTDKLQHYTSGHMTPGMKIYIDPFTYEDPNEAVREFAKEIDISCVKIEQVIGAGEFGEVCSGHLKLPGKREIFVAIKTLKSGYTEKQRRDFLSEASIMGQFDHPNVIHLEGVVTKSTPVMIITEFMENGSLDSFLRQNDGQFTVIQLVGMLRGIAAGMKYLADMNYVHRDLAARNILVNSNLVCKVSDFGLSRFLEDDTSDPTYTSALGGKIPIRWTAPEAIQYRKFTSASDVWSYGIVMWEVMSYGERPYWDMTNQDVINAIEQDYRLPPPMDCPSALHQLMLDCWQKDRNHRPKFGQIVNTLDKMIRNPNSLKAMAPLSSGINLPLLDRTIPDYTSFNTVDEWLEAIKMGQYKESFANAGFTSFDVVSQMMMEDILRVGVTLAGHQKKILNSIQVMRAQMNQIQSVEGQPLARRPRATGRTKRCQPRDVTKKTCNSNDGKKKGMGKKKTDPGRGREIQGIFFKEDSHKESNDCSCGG
As to conditions: at 1 µM.

The target of test [3] is T2, Ephrin type-B receptor 2 (Homo sapiens). Particulars: at 10 µM.
Test [4] addresses T3, Ephrin type-B receptor 3 (Homo sapiens) (UniProt P54753).
T3 sequence (whole entry): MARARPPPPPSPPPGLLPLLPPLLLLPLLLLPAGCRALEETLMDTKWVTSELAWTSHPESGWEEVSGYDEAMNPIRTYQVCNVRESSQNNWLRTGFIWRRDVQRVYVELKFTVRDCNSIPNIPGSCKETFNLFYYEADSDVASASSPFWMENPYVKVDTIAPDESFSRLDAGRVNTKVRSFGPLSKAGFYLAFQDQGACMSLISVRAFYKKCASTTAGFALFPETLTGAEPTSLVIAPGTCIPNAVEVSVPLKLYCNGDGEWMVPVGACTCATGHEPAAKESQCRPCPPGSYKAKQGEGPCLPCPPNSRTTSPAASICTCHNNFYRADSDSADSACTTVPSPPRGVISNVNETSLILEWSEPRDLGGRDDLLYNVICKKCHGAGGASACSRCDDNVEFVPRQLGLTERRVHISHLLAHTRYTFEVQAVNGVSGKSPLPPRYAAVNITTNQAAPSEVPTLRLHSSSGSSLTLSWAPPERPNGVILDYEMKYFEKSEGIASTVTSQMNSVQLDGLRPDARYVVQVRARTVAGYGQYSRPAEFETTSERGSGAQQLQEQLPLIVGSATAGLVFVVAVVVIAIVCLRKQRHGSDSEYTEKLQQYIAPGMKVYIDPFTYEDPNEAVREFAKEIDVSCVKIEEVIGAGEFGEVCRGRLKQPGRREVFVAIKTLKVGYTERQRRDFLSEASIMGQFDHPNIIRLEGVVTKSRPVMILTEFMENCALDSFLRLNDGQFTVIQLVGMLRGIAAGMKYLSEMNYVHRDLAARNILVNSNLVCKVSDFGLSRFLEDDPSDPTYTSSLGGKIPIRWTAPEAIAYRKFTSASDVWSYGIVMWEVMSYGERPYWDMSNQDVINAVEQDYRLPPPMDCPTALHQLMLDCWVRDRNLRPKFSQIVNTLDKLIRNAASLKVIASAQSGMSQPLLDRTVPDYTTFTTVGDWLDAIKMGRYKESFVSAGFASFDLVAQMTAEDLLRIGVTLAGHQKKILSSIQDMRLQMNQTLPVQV
Particulars: at 1 µM.

The target in test [5] is T3, Ephrin type-B receptor 3 (Homo sapiens). As to conditions: at 10 µM.
Test [6] addresses T4, Ephrin type-B receptor 4 (Homo sapiens) (UniProt P54760).
T4 sequence (whole entry): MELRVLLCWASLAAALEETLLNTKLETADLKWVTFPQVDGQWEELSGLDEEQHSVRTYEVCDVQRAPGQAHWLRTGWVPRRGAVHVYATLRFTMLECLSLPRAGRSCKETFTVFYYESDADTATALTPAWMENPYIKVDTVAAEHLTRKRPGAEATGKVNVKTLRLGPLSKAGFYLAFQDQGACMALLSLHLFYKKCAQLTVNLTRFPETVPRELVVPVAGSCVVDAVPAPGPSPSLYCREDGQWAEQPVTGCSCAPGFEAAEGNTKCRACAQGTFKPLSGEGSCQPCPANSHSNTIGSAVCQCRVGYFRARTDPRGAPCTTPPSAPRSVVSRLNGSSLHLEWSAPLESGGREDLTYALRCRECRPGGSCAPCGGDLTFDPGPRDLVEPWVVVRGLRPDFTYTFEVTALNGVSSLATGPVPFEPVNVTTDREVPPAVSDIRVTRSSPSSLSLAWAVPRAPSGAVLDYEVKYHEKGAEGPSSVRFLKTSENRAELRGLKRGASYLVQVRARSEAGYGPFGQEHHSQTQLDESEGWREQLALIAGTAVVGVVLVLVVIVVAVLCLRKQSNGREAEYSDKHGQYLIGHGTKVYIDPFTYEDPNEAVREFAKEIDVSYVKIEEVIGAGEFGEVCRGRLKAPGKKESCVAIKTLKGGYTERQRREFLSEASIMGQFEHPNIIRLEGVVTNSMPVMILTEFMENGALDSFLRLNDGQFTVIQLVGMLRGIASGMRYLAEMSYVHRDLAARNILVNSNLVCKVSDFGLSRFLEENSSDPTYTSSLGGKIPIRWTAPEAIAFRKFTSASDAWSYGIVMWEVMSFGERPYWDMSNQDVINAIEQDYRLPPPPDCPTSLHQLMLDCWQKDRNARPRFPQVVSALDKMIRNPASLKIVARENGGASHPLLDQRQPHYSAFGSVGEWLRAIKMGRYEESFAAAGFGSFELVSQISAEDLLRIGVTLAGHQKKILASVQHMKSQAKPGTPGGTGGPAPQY
Particulars: at 1 µM.

For test [7], the target named is T4, Ephrin type-B receptor 4 (Homo sapiens). Particulars: at 10 µM.
Test [8] deals with Receptor tyrosine-protein kinase erbB-4 (Homo sapiens) (UniProt Q15303). Particulars: at 1 µM.
Sequence of Receptor tyrosine-protein kinase erbB-4 (Homo sapiens) (Q15303 whole entry): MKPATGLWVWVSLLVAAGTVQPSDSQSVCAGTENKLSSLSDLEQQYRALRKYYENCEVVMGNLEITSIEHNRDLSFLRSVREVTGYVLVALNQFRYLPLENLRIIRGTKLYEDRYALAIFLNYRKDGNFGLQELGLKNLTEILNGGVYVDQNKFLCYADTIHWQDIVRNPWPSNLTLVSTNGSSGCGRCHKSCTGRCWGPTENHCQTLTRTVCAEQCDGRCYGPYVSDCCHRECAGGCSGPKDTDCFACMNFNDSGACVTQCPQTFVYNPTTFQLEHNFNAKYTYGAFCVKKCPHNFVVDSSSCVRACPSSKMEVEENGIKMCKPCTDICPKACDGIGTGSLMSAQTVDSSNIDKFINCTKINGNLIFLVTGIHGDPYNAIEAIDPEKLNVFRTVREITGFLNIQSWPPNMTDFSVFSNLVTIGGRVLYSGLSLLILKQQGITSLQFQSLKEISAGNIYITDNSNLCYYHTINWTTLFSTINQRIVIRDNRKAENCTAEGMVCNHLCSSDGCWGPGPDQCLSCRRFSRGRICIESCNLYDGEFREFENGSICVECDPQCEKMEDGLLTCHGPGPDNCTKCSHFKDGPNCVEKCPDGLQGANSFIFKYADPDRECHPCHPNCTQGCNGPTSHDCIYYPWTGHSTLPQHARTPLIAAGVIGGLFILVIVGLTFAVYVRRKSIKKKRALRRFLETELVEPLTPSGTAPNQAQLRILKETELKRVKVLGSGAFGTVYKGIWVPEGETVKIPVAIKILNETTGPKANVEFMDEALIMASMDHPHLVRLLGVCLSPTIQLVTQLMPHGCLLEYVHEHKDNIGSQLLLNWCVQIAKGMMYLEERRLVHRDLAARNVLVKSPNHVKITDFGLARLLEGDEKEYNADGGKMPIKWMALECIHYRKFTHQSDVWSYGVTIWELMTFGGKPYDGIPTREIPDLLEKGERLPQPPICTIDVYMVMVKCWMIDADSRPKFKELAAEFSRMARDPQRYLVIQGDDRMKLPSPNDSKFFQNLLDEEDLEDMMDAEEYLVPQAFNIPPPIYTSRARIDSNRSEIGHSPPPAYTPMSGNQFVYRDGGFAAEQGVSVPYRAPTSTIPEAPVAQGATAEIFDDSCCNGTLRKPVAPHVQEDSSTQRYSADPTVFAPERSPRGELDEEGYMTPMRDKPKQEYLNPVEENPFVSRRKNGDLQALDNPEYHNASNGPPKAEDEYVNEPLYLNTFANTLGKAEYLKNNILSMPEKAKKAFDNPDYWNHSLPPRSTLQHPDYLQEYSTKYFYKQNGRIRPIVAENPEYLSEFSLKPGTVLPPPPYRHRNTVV
Test [9] has the same target. Particulars: at 10 µM.
The target in test [10] is Focal adhesion kinase 1 (Homo sapiens) (UniProt Q05397). As to conditions: at 1 µM.
Sequence of Focal adhesion kinase 1 (Homo sapiens) (Q05397 2-1052 limits assumed): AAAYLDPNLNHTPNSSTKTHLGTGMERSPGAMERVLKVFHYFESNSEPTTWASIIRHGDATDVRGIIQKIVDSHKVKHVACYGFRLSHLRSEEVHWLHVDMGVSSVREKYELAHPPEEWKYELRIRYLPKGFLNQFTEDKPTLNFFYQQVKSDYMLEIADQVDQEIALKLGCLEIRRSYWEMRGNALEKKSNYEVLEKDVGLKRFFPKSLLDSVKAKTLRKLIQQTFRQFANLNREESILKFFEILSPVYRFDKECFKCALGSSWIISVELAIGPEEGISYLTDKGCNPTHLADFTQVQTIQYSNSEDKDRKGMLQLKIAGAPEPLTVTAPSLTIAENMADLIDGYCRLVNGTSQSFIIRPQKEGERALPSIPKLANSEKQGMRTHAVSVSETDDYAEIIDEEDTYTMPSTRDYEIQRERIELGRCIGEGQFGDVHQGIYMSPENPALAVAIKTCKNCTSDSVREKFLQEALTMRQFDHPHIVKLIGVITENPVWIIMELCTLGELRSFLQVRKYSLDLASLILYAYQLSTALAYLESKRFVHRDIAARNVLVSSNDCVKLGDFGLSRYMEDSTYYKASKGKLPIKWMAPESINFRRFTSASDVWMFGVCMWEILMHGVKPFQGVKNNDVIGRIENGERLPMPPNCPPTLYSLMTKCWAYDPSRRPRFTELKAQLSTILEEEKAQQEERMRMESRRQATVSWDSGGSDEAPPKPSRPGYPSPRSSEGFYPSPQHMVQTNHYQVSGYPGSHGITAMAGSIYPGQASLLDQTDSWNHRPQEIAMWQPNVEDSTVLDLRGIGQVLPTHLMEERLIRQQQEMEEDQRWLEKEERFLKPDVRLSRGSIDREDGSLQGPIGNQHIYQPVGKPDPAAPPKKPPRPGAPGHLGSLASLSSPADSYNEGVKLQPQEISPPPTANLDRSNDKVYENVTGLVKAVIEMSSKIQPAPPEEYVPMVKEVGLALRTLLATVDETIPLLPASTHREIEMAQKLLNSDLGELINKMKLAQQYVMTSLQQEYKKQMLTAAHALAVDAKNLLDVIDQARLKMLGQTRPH

Usually residual activity stands for the signal under treatment as a percentage of the control signal. For `Oc1n[nH]c2nnc(-c3c(-c4ccccc4)nn4ccccc34)cc12`, the residual activity in test [1] was 83%; in [2] it was 123%; in test [3], 128%; in test [4], 109% (inactive); in [5] it was 103%; in test [6], 86%. Moreover, the residual activity in test [7] came out at 80%; in test [8] it was 92%; in test [9] it was 75%; in test [10], 98%.
